We go through 26 compounds from PubChem BioAssay AID1508625 (Wald Lab, School of Medicine, Case Western Reserve …, 2021).

Each structure is given as a SMILES string.

The assay is described as follows: enhancers of NK cell killing of ovarian tumor cells, primary screen, imaging, OVCAR3, primary NK cells, calcein-AM imaging (AID 1508625).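 Note: compound given to NK cells 16 h before adding targets at 1.5 to 1 ratio.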 The conditions noted are these: OVCAR3 lysis by primary NK cells, at 5 µM; z-score: measured here: robust Z-score, single-point normalisation.

On to `N[n+]1cnn(CC(=O)c2ccccc2)c1`, for which the corrected activity, negative = more killing is -7.75% and the z-score was -2.46.
On the same counts, the results for `COc1cc(OC)c(C=Nc2ccc(OC(F)(F)F)cc2)cc1Br` are -1.81% and -0.768.
For the compound `O=C(NCc1ccccc1)c1ccc2c(=O)n(-c3cc(C(F)(F)F)ccc3Cl)c(=S)[nH]c2c1`, the corrected activity, negative = more killing was -5.46% and the z-score is -1.74.
For `CCOc1cc(C(=S)N2CCCCC2)ccc1OC(=O)c1ccc([N+](=O)[O-])cc1`, the corrected activity, negative = more killing was 0.525% and the z-score is 0.163.
Take `O=C(Nc1ccc(Cc2ccncc2)cc1)C1CCC(N2C(=O)C3CC=CCC3C2=O)CC1` (configuration not stated): the corrected activity, negative = more killing is -4.96% and the z-score is -1.89.
`COc1cc(C=C2C=C(c3ccc(C)cc3)OC2=O)cc(OC)c1OC`: the corrected activity, negative = more killing is -0.351% and the z-score is -0.181.
Regarding `CC(=O)OC1CC(C)N(C(=O)c2ccccc2)c2ccc(C)cc21` (configuration not stated), the corrected activity, negative = more killing is -5.57% and the z-score was -1.73.
Take `Cc1ccc(C(=O)NC(=Cc2cccnc2)C(=O)Nc2ccc(I)cc2)cc1`: the corrected activity, negative = more killing was -0.444% and the z-score was -0.23.
On the same counts, the results for `Cc1c(NC(=O)CCCCCN2C(=O)c3ccccc3C2=O)c(=O)n(-c2ccccc2)n1C` are -6.57% and -2.47.
As for `CCOc1ccc2nc(SCCC(=O)Nc3ccc(OC)cc3)sc2c1`, the corrected activity, negative = more killing is -5.58% and the z-score is -2.99.
Consider `CC1=C(C)CC(C(=O)Nc2ccc(S(=O)(=O)N3CCOCC3)cc2)C(C(=O)O)C1` (configuration not stated), for which the corrected activity, negative = more killing was -10.2% and the z-score is -3.17.
Consider `CC(Oc1cccc(Cl)c1)C(=O)ON=C(N)c1ccncc1` (configuration not stated), for which the corrected activity, negative = more killing is 0.422% and the z-score was 0.235.
With `CC(=O)c1ccc(NC(=O)c2ccc(C)c([N+](=O)[O-])c2)cc1`, the corrected activity, negative = more killing is -3.69% and the z-score is -1.31.
For the compound `CCCOc1ccc(C(=O)Nc2ccc3oc(-c4ccccc4)nc3c2)cc1`, the corrected activity, negative = more killing is -3.03% and the z-score is -1.07.
Take `CC(=O)Nc1ncc(Br)cc1[N+](=O)[O-]`: the corrected activity, negative = more killing was -1.26% and the z-score was -0.391.
Take `O=C(c1cccc(F)c1)N1CCCN(C(=O)c2cccc(F)c2)CC1`: the corrected activity, negative = more killing is -4.12% and the z-score was -1.69.
As for `Cc1nc2ccccc2n1Cc1cccc2ccccc12`, the corrected activity, negative = more killing was -3.88% and the z-score was -2.01.
`COC(=O)c1ccc(NC(=O)CN2CCN(CC#N)CC2)cc1`: the corrected activity, negative = more killing is -5.45% and the z-score is -2.05.
With `O=C(NN=Cc1ccncc1)c1n[nH]c2c1CCC2`, the corrected activity, negative = more killing was -1.79% and the z-score is -0.783.
On the same counts, the results for `Cc1c(Cl)cccc1NC(=O)c1sc2ncn(CC(=O)N3CCOCC3)c(=O)c2c1C` are 0.676% and 0.246.
For `CCOc1ccc(-n2c(SCC(=O)c3ccccc3)nc3c([nH]c4ccccc43)c2=O)cc1`, the corrected activity, negative = more killing is -9% and the z-score was -2.24.
As to `COc1ccc(-c2n[nH]c(=S)o2)cc1`, the corrected activity, negative = more killing was -4.44% and the z-score was -1.69.
For the compound `Cc1sc2nc(SCC(=O)Nc3ccc(N(C)C)cc3)[nH]c(=O)c2c1C`, the corrected activity, negative = more killing is -4.5% and the z-score is -2.5.
For `COCCNCCCSc1ccc(Cl)cc1`, the corrected activity, negative = more killing is -1.98% and the z-score is -0.737.
For the compound `N#Cc1c2c(c(-n3ccnc3)n3c1nc1ccccc13)CCC2`, the corrected activity, negative = more killing was -2.49% and the z-score is -0.772.
Consider `CC(C)C(CC(=O)O)NS(=O)(=O)c1ccc(F)cc1` (configuration not stated), for which the corrected activity, negative = more killing is -3.43% and the z-score is -0.924.
